Among the data in ChEMBL document CHEMBL1157539, “Thousands of chemical starting points for antimalarial lead identification” (Nature, 2010) are Inhibition values, retold here.

The test system of this experiment is Plasmodium falciparum. Description: GSK_TCMDC: Inhibition of Plasmodium falciparum Dd2 in whole red blood cells, using parasite LDH activity as an index of growth. Test compounds present at 2uM. It counts as functional.
In turn, `Cc1ccc(Nc2nc3cc(Nc4ccnc(Nc5ccc(CS(C)(=O)=O)cc5)n4)ccc3o2)cc1` showed an Inhibition of 66%. Then `COc1ccc(CNC2CCN(C)CC2)cc1-c1ccc(S(=O)(=O)NCCc2ccccn2)s1.O=C(O)C(F)(F)F`, with 12%; and `Cl.N#Cc1ccc(CCNc2nccc(-c3cccc(CN4CCNCC4)c3)n2)cc1`, with 0%; and `CC(C)c1cc2c(ccc3nc(N)nc(N)c32)o1`, with 37%. The result for `Cc1cc(-c2cccc(CNC3CCN(C)CC3)c2)ccc1S(=O)(=O)NCc1ccccc1.O=C(O)C(F)(F)F` reads 90%; that for `COc1cc(Nc2ccnc3ccc(C(F)(F)F)cc23)cc(OC)c1OC`, 100%. Then `O=C(CC1SC(N2N=C(c3cccs3)CC2c2ccccc2)=NC1=O)Nc1ccc(Cl)cc1` (stereo not given), with 88%.

Turning to `COc1ccc(-c2c(C(F)(F)F)nn(C)c2NC(=O)Nc2ccc(F)cc2F)cc1`, the Inhibition worked out at 99%. In the case of `CN(Cc1cc(C(F)(F)F)cc(C(F)(F)F)c1)C(=O)C1CNCC1c1ccc(F)cc1.Cl` (stereo not given), the Inhibition is 4%. Then `O=C(Nc1ccc(CCNC2=NCCN2)cc1)Nc1ccc(CCNC2=NCCN2)cc1`, with 66%; and `CC[C@H](NC(=O)c1c(CCCN2CCN(c3ccccc3)CC2)c(-c2ccccc2)nc2cc(O)ccc12)c1ccccc1`, with 97%. The result for `CC(C)Cn1cc(C2CCN(CCN3CCC(CNC(=O)c4ccc(-c5ccc(C(F)(F)F)cc5)cc4)CC3)CC2)c2ccccc21` reads 87%; that for `O=C(NCCCCCN1CCC(c2c[nH]c3ccccc23)CC1)Nc1ccc(Br)cc1`, 0%. The result for `CN(C)CCOc1cc(O)c2c(c1)OC(C)(C)C=C2c1cccs1` reads 10%; that for `CNc1nc(N/N=C/c2cc3c(cc2[N+](=O)[O-])OCO3)nc(Nc2cccc(C(F)(F)F)c2)n1`, 60%. Compound `CCCCCCNC(=O)C1Cc2c([nH]c3ccc(F)cc23)C2(CCN(Cc3ccccc3)CC2)N1` (stereo not given) returned an Inhibition of 39%. The compound `COc1ccc2c(=O)c(-c3ccc(OC(F)(F)F)cc3)c(C)[nH]c2c1` returned an Inhibition of 96%. The result for `COc1ccc(S(=O)(=O)N2CCC(NS(=O)(=O)c3ccc(F)cc3)CC2)cc1` reads 0%. The result for `CCCCOC(=O)c1ccc(NC(=O)Nc2ccc(Cn3ncc(N4CCCNCC4)c(Cl)c3=O)cc2)cc1.O=C(O)C(F)(F)F` reads 74%; that for `CNCCNCc1cccc(-c2ccc(-c3nc4cc(C(F)(F)F)ccc4[nH]3)cc2)c1.O=C(O)C(F)(F)F`, 92%. The result for `CCCCCC(C)C(C)c1cc(O)c2c(c1)OC(C)(C)CC2(O)c1ccnn1C` (stereo not given) reads 95%; that for `CCc1cn2c3c(cc(C(=O)N[C@@H](Cc4ccccc4)[C@H](O)CNC4CCOCC4)cc13)N(C(C)C)S(=O)(=O)CC2.O=CO`, 99%; that for `O=C(O)C(F)(F)F.O=S(=O)(NC1CCN(c2ccnc3cc(Cl)ccc23)C1)c1cccs1` (stereo not given), 76%. In turn, `CCCC(C)Nc1nc(C)cc(N[C@@H](CC(C)C)C(=O)NCc2ccc(C)cc2)n1.O=C(O)C(F)(F)F` (stereo not given in full) registered an Inhibition of 51%. Then `O=C(NC1CCCCC1)N(CCCn1ccnc1)Cc1csc(-c2ccc(CNCc3ccccc3)cc2)n1.O=C(O)C(F)(F)F`, with 48%; and `CCCCOc1ccc(/C=C/c2ccc(-c3c(C)[nH]c(C)c(Cl)c3=O)s2)cc1`, with 96%. The result for `CCC(Cc1cnc2nc(N)nc(N)c2n1)c1ccc(C(=O)N[C@@H](CCC(=O)O)C(=O)O)cc1` (stereo not given in full) [EDATREXATE] reads 98%; that for `Cc1ccc(C2=NNC3(S2)C(=O)N(C)c2ccccc23)cc1` (stereo not given), 12%; that for `Cc1cccc2nc(-c3ccc(-c4cccc(NC(=O)c5cncn5C)c4)cc3)[nH]c12`, 1%. The result for `O=C(O)C[C@H](NC(=O)[C@@H]1CCCN1C(=O)c1cccc(-c2ccc(Cl)c(Cl)c2)c1)C(=O)O` reads 0%; that for `Cc1cc(C)c(NC(=O)N[C@H]2CCN(CCCCCNC(=O)/C=C/c3ccc(Cl)c(Cl)c3)C2)c(C)c1`, 3%; that for `C=C1C(C(=O)OCC)=CN(CC)c2cc(O[C@H]3CCN(C(=O)OC(C)(C)C)C3)ccc21`, 75%. As to `CCN(CC)CCN(Cc1ccc(-c2ccc(C(F)(F)F)cc2)cc1)C(=O)Cn1c(CCc2cccc(F)c2F)nc(=O)c2cc(F)c(F)cc21.O=C(O)C(O)C(O)C(=O)O`, the Inhibition is 56%.

In the case of `C=CCOc1ccccc1CNCC(O)c1cc(Br)cs1` (stereo not given), the Inhibition is 72%. `CCc1ccc(CN2CCC(CNC(=O)c3cc(-c4ccccc4Cl)cs3)C2)cc1.O=C(O)C(F)(F)F` (stereo not given) yielded an Inhibition of 0%. The result for `CCOc1ccc2[nH]c(C)cc(=NN=Cc3ccccc3F)c2c1` reads 99%; that for `O=C(Cc1ccc[n+]([O-])c1)Nc1cccc(-c2cccc(-c3nc4cc(F)ccc4[nH]3)c2)c1`, 98%.

`O=C(Nc1cc(Oc2ccc(O)cc2)cc([N+](=O)[O-])c1)c1cc(-c2ccc(F)cc2)no1`: the Inhibition amounted to 37%. The result for `O=S(=O)(c1csc2ccccc12)N(CCC(O)(C(F)(F)F)C(F)(F)F)Cc1cccc(O)c1` reads 100%; that for `CC(Cc1ccc(NC(=O)c2ccc(NCCc3ccccc3)cc2)cc1)NCCc1cccc(Cl)c1.Cl` (stereo not given), 1%.

For orientation: Inhibition means the percentage by which the read-out fell short of the control. A high value points to a strong effect.
